# Screening data (PubChem BioAssay)
# Hits are enriched below; roughly 7.1% of the tested compounds scored in any of these assays.
# MARV entry inh: Marburg virus entry inhibition | Marburg virus pseudotype entry/binding inhibition, cell-based | Potency, µM (highest dose often 49.2 µM), inactives show at the highest dose activity change, negative = inhibition, hits mostly inhibitors | actives 6.5% (n = 18,000) | AID 720532
# Lassa entry: Lassa virus entry inhibition; Potency, µM (series often up to 49.2 µM), for inactives: at the highest dose activity change, negative = inhibition, actives largely listed as inhibitors; AID 720533; Lassa virus pseudotyped entry inhibition, cell-based qHTS; actives 4.1% (n = 18,000)
# Active calls of the source: *; ? = inconclusive; / = no result given; ! = not confirmed by another sample; [ ] = another dose, or the depositor's remark. Calls come from the whole dose curve; tested in HEK293 cells. % is set by controls: 0 for no effect and ±100 for the full control effect; potency is the fitted concentration of half-maximal effect.
SMILES,MARV entry inh,Lassa entry
C[C@@H]1C=CCC(=O)N[C@@H](c2cccc(Br)c2)[C@H](C)C=CCC(=O)N[C@@H]1c1cccc(Br)c1,?,-6%[8.59 µM]
CC1=C[C@]2(O[C@H](COc3ccccc3)C1)C(=O)N(C)c1ccccc12,144%[8.59 µM],95%[8.59 µM]
COc1cccc(-n2ncc3c(NN=Cc4ccc(C(=O)NCCN(C)C)cc4)ncnc32)c1,10µM*,11%
Cc1cc(O)c(C=O)c(O)c1C(=O)O,-2%,0%
O=C(/C=C/c1ccc(O)cc1)c1cccs1,31%,3%
CN(C)c1ccc(C(=C2C=CC(=[N+](C)C)C=C2)c2ccc(N(C)C)cc2)cc1,1.4µM*,1.8µM*
COc1ccc(-c2ccc3c(n2)CCCN3CC(O)CN2CCCc3nc(C)c(C)cc32)cc1 (stereo unspecified),53%[8.59 µM],12%[8.59 µM]
Nc1ncc(-c2cccc(S(N)(=O)=O)c2)c2scc(-c3ccc(F)c(Cl)c3)c12,3.1µM*,?
Nc1c(S(=O)(=O)O)cc(Nc2cccc3ccccc23)c2c1C(=O)c1ccccc1C2=O,5%,-15%
CN[C@@H]1C[C@@]2(C)O[C@@H]([C@@H]1OC)n1c3ccccc3c3c4c(c5c6ccccc6n2c5c31)C(=O)NC4,?,1µM*
C[C@H]1CC[C@H]2C(=O)N(Cc3ccccc3)C[C@H](O)CN2[C@H]1c1cccc(Br)c1,-5%[8.59 µM],/
CC[C@H](C)[C@@H]1O[C@]2(CC[C@@H]1C)C[C@H]1C[C@H](CC=C(C)[C@@H](O[C@@H]3C[C@H](OC)[C@H](O[C@@H]4C[C@H](OC)[C@H](O)[C@H](C)O4)[C@H](C)O3)[C@@H](C)C=CC=C3CO[C@@H]4[C@@H](O)C(C)=C[C@@H](C(=O)O1)[C@]34O)O2,?,-17%[17.8 µM]
COc1ccc2c(c1)CO[C@H]([C@H](O)COC(C)=O)[C@H]2C=Cc1ccccc1,-2%[8.59 µM],0%[8.59 µM]
N#CC(C#N)=Cc1ccc(O)c(O)c1,7%,-21%
Cc1cc(C(=O)NCC2CCC3(CCN(Cc4ccc(-c5ccccc5)cc4)CC3)O2)n(C)n1 (stereo unspecified),?,-12%
COC(=O)C1(C(=O)OC)CC(CO)C(=O)[C@@H]1c1ccccc1 (stereo partly specified),-8%[8.59 µM],3%[8.59 µM]
COC(=O)[C@@H]1[C@@H](c2ccccc2)NC(=O)N(Cc2ccccc2)[C@@H]1C,-5%[8.59 µM],5%[8.59 µM]
CCN1C(=O)[C@@H]2[C@H]3[C@H](O)[C@H](O)CC(=NO[C@H](C)c4cn([C@H](CO)Cc5ccccc5)nn4)[C@@H]3CC[C@H]2C1=O,-11%[8.59 µM],/
COC(=O)C1=C(C)N(Cc2ccccc2)C(=NCc2cc(OC)c(OC)c(OC)c2)NC1c1cccc(F)c1 (stereo unspecified),-17%[8.59 µM],/
C=C1C(O)C2OC3(CCC(/C=C/C(C)C4CC(C)=CC5(OC(CC(C)(O)C(=O)O)CCC5O)O4)O3)CCC2OC1C(O)CC(C)C1OC2(CCCCO2)CCC1C (stereo unspecified),0.15µM*,?
CCCC(C)(C)C(=O)Nc1ccc(Cl)cc1,9%,8%
CO[C@@H]1[C@@H](O[C@@H]2O[C@H](C)[C@@H](O[C@H]3C[C@@](C)(O)[C@@H](O)[C@H](C)O3)[C@H](N(C)C)[C@H]2O)[C@@H](CC=O)C[C@@H](C)[C@@H](O[C@@H]2CC[C@H](N(C)C)[C@@H](C)O2)/C=C/C=C/C[C@@H](C)OC(=O)C[C@H]1OC(C)=O,3.2µM*,?
C[C@]12CC[C@@H]3c4ccc(O)cc4C[C@@H](CCCCCCCCCS(=O)CCCC(F)(F)C(F)(F)F)[C@H]3[C@@H]1CC[C@@H]2O (stereo partly specified),-14%,6.3µM*
COc1ccc([C@]23Cc4ccccc4[C@H](O2)c2c(cc(-c4ccccc4)oc2=O)O3)cc1,38%[8.59 µM],3%[8.59 µM]
Cc1cc(C(=O)NCc2nnc3n2CCN(Cc2ccc4c(c2)Cc2ccccc2-4)CC3)c(C)o1,8%,-16%
SMILES,MARV entry inh,Lassa entry
Cc1c(C)n(CCN(C)C)c2ccc(C(=O)OCCN(C)C)cc12,4µM*,32µM*
CCOC(=O)C1=C[C@@]2(CC)CCCN3CCc4c(n1c1ccccc41)C32 (stereo partly specified),10µM*,-7%
CCOC(=O)CN1C(=O)N(CC)C(C)=C(C(=O)OC)C1c1ccccc1 (stereo unspecified),?,-25%[8.59 µM]
Cc1ccc(S(=O)(=O)N2CCC(=O)N([C@H](COCc3cccc(C(F)(F)F)c3)Cc3ccccc3)CC2)cc1,11µM*,?
COC(=O)N[C@@H](c1ccc(Cl)cc1)C(C(C)=O)C(=O)OC (stereo partly specified),13%[8.59 µM],1%[8.59 µM]
c1cnc2cc3c(cc2n1)[C@@H]1CNC[C@H]3C1,1%,-6%
Oc1cccc(-c2nc(-c3ccccc3)[nH]c2-c2ccncc2)c1,7.9µM*,/
c1ccc2c(c1)SCc1c-2[nH]c2ccccc12,11µM*,?
COC(=O)CC=C[C@@H](C)[C@@H](C=NOC[C@@H](O)COCc1ccco1)NS(=O)(=O)c1ccc(C)cc1,21%[8.59 µM],-16%[8.59 µM]
COC(=O)C1=C(C(=O)OC)[C@@H]2Nc3ccccc3[C@@]23C[C@@H](C(=O)OC)N(C(=O)Nc2ccccc2F)C3=N1,-9%[8.59 µM],-14%[8.59 µM]
CCCCc1ccc2nc(NC(=O)OC)[nH]c2c1,-16%[17.8 µM],-3%[17.8 µM]
CC(C)(C)NC[C@H](O)COc1ccccc1C1CCCC1,7.9µM*,?
Cc1cc(O)cc(C)c1C=Cc1cncc(C(=O)OC(C)(C)C)c1,-49%,/
CC(=O)OC[C@H]1O[C@H](C#Cc2ccc(C)cc2C)C=C[C@H]1OC(C)=O,-2%[8.59 µM],?
O=C(N/N=C/c1ccccc1O)c1ccncc1,-24%,10µM*
